This note sets out measurements from PubChem BioAssay (EPA / NIEHS).

Molecules are shown by their SMILES. Inconclusive results are not listed. Activity calls are given as the source filed them. Rule for the calls: active = hit-call score of the fitted dose curve at least 0.9, where 1 is the maximum; inconclusive = response in the unintended direction; inactive = score below 0.9.

For the assay, the target named is human RAR-related Orphan Receptor beta (RORb), RORB (gene 6096) (UniProt Q92753). Description: ATG_RORb_TRANS: Attagene TRANS-FACTORIAL HepG2 Assay for human RAR-related Orphan Receptor beta (RORb) (AID 2283010). Here is the method: ATG_TRANS is a cell-based, multiplexed-readout assay that uses HepG2, a human liver cell line, with measurements taken at 24 hours after chemical dosing in a 24-well plate.ATG_RORb_TRANS is one of 30 assay component(s) measured or calculated from the ATG_TRANS assay. It is designed to make measurements of mRNA induction, a form of inducible reporter, as detected with fluorescence intensity signals by Reverse transcription polymerase chain reaction (RT-PCR) and Capillary electrophoresis technology.Data from the assay component ATG_RORb_TRANS was analyzed into 1 assay endpoint. This assay endpoint, ATG_RORb_TRANS, was analyzed in the positive analysis fitting direction relative to DMSO as the negative control and baseline of activity. Using a type of inducible reporter, measures of mRNA for gain-of-signal activity can be used to understand the reporter gene at the transcription factor-level as they relate to the gene RORB. Furthermore, this assay endpoint can be referred to as a primary readout, because this assay has produced multiple assay endpoints where this one serves a reporter gene function. To generalize the intended target to other relatable targets, this assay endpoint is annotated to the nuclear receptor intended target family, where the subfamily is orphan.
human RAR-related Orphan Receptor beta (RORb), RORB (gene 6096), sequence (Q92753 whole entry, looked up): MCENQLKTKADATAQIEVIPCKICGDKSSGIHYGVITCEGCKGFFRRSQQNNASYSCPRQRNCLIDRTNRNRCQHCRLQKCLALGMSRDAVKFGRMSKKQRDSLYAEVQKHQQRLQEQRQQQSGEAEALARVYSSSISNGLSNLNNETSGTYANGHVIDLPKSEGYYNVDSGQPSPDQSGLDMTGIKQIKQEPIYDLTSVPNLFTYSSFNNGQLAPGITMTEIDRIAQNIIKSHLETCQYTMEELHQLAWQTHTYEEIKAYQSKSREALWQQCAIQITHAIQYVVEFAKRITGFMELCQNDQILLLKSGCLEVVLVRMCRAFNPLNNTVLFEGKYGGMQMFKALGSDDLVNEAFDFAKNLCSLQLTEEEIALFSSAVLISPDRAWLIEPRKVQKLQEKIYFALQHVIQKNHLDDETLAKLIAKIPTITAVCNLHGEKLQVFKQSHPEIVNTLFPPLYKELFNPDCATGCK
Human liver HepG2 cells are transiently transfected with multiple reporter transcription units (MRTUs) in 6-well plates using FuGene 6 reagent (Roche; 3 ml FuGene/1 mg DNA). The MRTU constructs are regulated by a cis-regulating element (promoter). […] A major difference between the CIS and TRANS system is that in CIS activities of endogenous TFs are measured, whereas the TRANS assay evaluates changes in activities of exogenous, chimeric NR-Gal4 proteins. […] At the end of 24 hour incubation, total RNA was isolated using TriZol reagent (Invitrogen). The isolated RNA is then reverse-transcribed using oligo(dT) primer and Mo-MLV reverse transcriptase (Invitrogen) with DNAse I (Ambion) treatment for 30 min. The one-tenth of the produced cDNA was amplified by PCR using Taq DNA polymerase (Invitrogen) and two reporter sequence-specific primers. The PCR products were fluorescently labeled by primer extension with 6-arboxyfluorescein (6-FAM) 5'-labeled reporter sequence-specific primer (2 min at 95 C, 20 s at 68 C and 10 min at 72 C) and these products were digested with 5U of HpaI (New England Biolabs) for 2h at 37 C. The fragments were purified using Qiaquick PCR columns (Qiagen), analyzed on an ABI 3130xL genetic analyzer (Applied Biosystems) with peak positions identified by using a set of X-rhodamine (ROX)-labeled MapMarker1000 molecular weight standards (BioVentures). The raw capillary electrophoresis data was processed using Attagraph software (Attagene).
Consider `NCc1ccco1`, for which the result was inactive. Under `N[C@@H](Cc1cc(I)c(Oc2cc(I)c(O)c(I)c2)c(I)c1)C(=O)O` stands “inactive”. As to `O=C1OC[C@H](Cc2cccc(O)c2)[C@H]1Cc1cccc(O)c1`, the molecule was called inactive. `CN(C)c1cccc(O)c1`: the call was inactive. The value for `CCOCCOCCOCC` was “inactive”; that for `Nc1ccc(N)c2c1C(=O)c1ccccc1C2=O` was “inactive”; that for `CCCCCCCCCCCCCCCC(=O)OC/C=C(C)/C=C/C=C(C)/C=C/C1=C(C)CCCC1(C)C` was “inactive”.

As to `C=CCN(CC=C)CC=C`, the molecule was called inactive. Turning to `CC(=O)CC(=O)Nc1ccccc1`, the molecule was called inactive. `O=CCc1ccccc1`: the molecule was called inactive. Take `CCCCCCCCC=CCCCCCCCC1=NCCN1CCO`: the outcome was inactive. Regarding `CCCC(O)C(O)CO` (stereo not given), the outcome was inactive.

For `CS(=O)(=O)OCCCCOS(C)(=O)=O`, the call was inactive. Take `CCCCCCCCCCCCS(=O)(=O)Cl`: the molecule was classed as inactive. With `CN(C)CCOC(C)(c1ccccc1)c1ccccn1` (stereo not given), the call was inactive. Take `Nc1ccc(NCCO)c([N+](=O)[O-])c1`: the molecule was called inactive. Take `CC(=O)C(C)O` (stereo not given): the outcome was inactive.

On to `Clc1cc(Cl)c(-c2c(Cl)c(Cl)cc(Cl)c2Cl)cc1Cl`, for which the molecule was called inactive. For the molecule `CC(C)NCC(O)COc1ccc(CC(N)=O)cc1` (stereo not given), the outcome was inactive. Under `CCCCC(CC)COC(=O)c1ccc(O)cc1` (stereo not given) stands “inactive”; under `C#CC(C)(O)CC(C)C` (stereo not given), “inactive”. In the case of `CCCC(=O)OCCc1ccccc1`, the molecule was called inactive. The value for `O=C(c1ccccc1)C(O)c1ccccc1` (stereo not given) was “inactive”; that for `Cc1ccc(-c2ccccc2)cc1` was “inactive”. On to `Brc1ccc(Br)c(Br)c1`, for which the result was inactive. Turning to `O=c1c(O)c(-c2ccc(O)cc2)oc2cc(O)cc(O)c12`, the call was inactive. The value for `COc1ccc(N=Nc2cc(C)c(N=Nc3ccc(S(=O)(=O)O)cc3)cc2OC)cc1` was “inactive”. In the case of `ON=C1CCCCC1`, the molecule was classed as inactive.

Take `COC(=O)c1cccnc1`: the call was inactive. The value for `Cc1occc(=O)c1OC(=O)C(C)C` was “inactive”; that for `C[C@H]1O[C@@H](O[C@H]2[C@@H](O)C[C@H](O[C@H]3[C@@H](O)C[C@H](O[C@H]4CC[C@@]5(C)[C@H](CC[C@@H]6[C@@H]5C[C@@H](O)[C@]5(C)[C@@H](C7=CC(=O)OC7)CC[C@]65O)C4)O[C@@H]3C)O[C@@H]2C)C[C@H](O)[C@@H]1O` was “inactive”. Under `CCCC(C)=O` stands “inactive”. In the case of `O=C1NC2NC(=O)NC2N1` (stereo not given), the molecule was called inactive.

As to `O=c1[nH]c(=O)c2cn[nH]c2[nH]1`, the molecule was called inactive. Take `CSCCC=O`: the result was inactive. Under `O=C1OC2(c3ccccc31)c1ccc(O)c(Br)c1Oc1c2ccc(O)c1Br` stands “inactive”; under `CC1=NN(c2ccc(S(=O)(=O)O)cc2)C(=O)C1`, “inactive”; under `C1CCOC1`, “inactive”. Under `CC(=O)O[C@@H]1CC2CCC1(C)C2(C)C` (stereo not given in full) stands “inactive”; under `C[C@H](CCC(=O)NCC(=O)O)[C@H]1CC[C@H]2[C@@H]3[C@H](O)C[C@@H]4C[C@H](O)CC[C@]4(C)[C@H]3C[C@H](O)[C@]12C`, “inactive”.
